FMDV inh – blocks foot and mouth disease virus; FMDV antiviral cell-based qHTS; Potency, µM (series often up to 57.9 µM), usual class: inhibitors; hit rate 1.2% among 410,000; AID 1159524; calls by dose curve; tested in HEK293T cells; also: read-out not given here; nearly all actives have a fitted effect of over 45% in size
HCV inhibitor – inhibitors of hepatitis C virus infection; Huh7.5.1 HCVcc-Cre infection, luciferase reporter, 44 h; Potency, µM (series often up to 41.8 µM), most hits filed as inhibitors; hit rate 3.4% among 340,000; AID 651820; active = well fitted inhibition curve with a large enough effect; inconclusive = small, poorly fitted or top-dose-only effect, or another doubt; inactive = no such curve, though single readings can be large or run the other way
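Infectious HCV cell culture screen: compound-treated cells (1,000/well, pre-plated 4 h) are infected with HCVcc-Cre at roughly 0.5 moi and grown 44 h. Infection is quantified by luciferase signal after 15 min substrate incubation at room temperature.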
LASV entry inh – Lassa virus entry inhibition; Lassa virus pseudotype entry inhibition, cell reporter; Potency, µM (series often up to 37.9 µM), hits mostly inhibitors; hit rate 1.2% among 300,000; calls by dose curve; tested in HEK293 cells; also: nearly all actives have a fitted effect of over 50% in size
SARS PLP yeast – inhibitors of SARS-CoV papain-like protease in yeast; AID 485353; hit rate 0.19% among 330,000; Potency, µM (top dose mostly 32.9 µM), actives largely listed as activators; S. cerevisiae expressing SARS-CoV PLpro, growth rescue; calls by dose curve; also: nearly all actives have a fitted effect of over 55% in size
Marburg entry inh – Marburg virus entry inhibition. Marburg virus pseudotyped entry inhibition, cell reporter. AID 540276. Potency, µM (highest dose often 37.8 µM), most hits filed as inhibitors. hit rate 1.8% among 300,000; calls by dose curve; tested in HEK293 cells
HCMV inh – inhibitors of human cytomegalovirus | HFF cells, HCMV-luciferase reporter, 72 h; active compounds read low | activity change, negative = inhibition, % at 57.5 µM | hit rate 4.5% among 410,000 | AID 1259415; in the data active = activity change below about -60%; inconclusive = no clear call, values can overlap the other calls; inactive = above about -39%
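Compounds were evaluated in HFFs infected with an HCMV luciferase reporter virus (MOI 1 PFU/cell). Luciferase in lysates collected 72 h post infection served as the replication measure.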
Hits are given with their value; – = inactive; ? = inconclusive; · = not tested or not shown. In the library only some 8% were active in any assay of this set; here they are far more common.

SMILES	FMDV inh	HCV inhibitor	LASV entry inh	SARS PLP yeast	Marburg entry inh	HCMV inh
Cc1ccc(NC(=O)C2CCCN(c3ncnc4onc(C)c34)C2)cc1Cl (centres undefined)	20µM	·	–	·	·	–
CSc1ccc(S(=O)(=O)Nc2ccc3c(c2)NC(=O)CC3)cc1	–	–	–	–	–	–
CCOc1ccc(NC(=O)CCn2cccn2)cc1	–	·	–	·	·	–
COc1cc(OC)c2cc(C(=O)N/N=C/c3ccccc3O)[nH]c2c1	–	8.9µM	·	–	·	-96
O=C(O)CCc1ccc(S(=O)(=O)Nc2ccc(OCc3ccccc3)cc2)cc1	–	?	–	–	?	–
COc1ccccc1N(Cc1ccccc1)S(=O)(=O)c1cccc(C(=O)NC2CC(C)(C)NC(C)(C)C2)c1	–	2.2µM	?	–	?	–
Cc1cc(O)c2c(C)c(CC(=O)NCc3ccccc3Cl)c(=O)oc2c1	–	·	–	·	–	–
COc1ccc2oc(=O)cc(CN3CCN(Cc4ccc(OC)c(OC)c4OC)CC3)c2c1	–	3.5µM	·	–	·	–
C(=NNC1=NCCN1)c1ccnc2ccccc12	–	·	·	·	·	–
COC1=C(OC)C(=O)C(Sc2ccc3ccccc3c2)=CC1=O	–	?	?	·	?	-81
COC(=O)C1=C(c2cc3ccccc3o2)C[C@@H]2CC[C@H]1N2C(=O)N1CCCCC1	?	?	·	·	·	–
COc1cc(C(Nc2ccccn2)c2ccc3ccc(C)nc3c2O)cc(OC)c1O (centres undefined)	35µM	–	?	–	?	·
COc1ccccc1[C@@]1(CC(=O)N2CCOCC2)CCO[C@@H](C(C)C)C1	·	·	·	·	–	·
COc1ccccc1N1CCN(c2ncc3c(n2)CCN(Cc2ccc(C)s2)C3)CC1	?	·	–	·	·	–
O=C(CSCc1ccc(F)cc1)N1CCc2c([nH]c3ccccc23)C1c1ccccc1 (centres undefined)	–	·	?	·	·	–
COc1cc(-c2cc(C)c3cccc(OC)c3n2)cc2c1OCCN(C(=O)CCn1nc(C)cc1C)C2	–	·	·	·	·	·
C=CC(=O)N1c2ccccc2Sc2ccc(NC(=O)OCC)cc21	13µM	?	?	·	?	–
NC(=S)N/N=C/c1cccc(O)c1O	–	?	?	–	?	-100
COc1ccc(NS(=O)(=O)c2cccc(C(=O)NCc3ccccc3CN3CCCC3)c2)cc1	–	11µM	·	–	·	–
Cc1c(O)ccc2c(CN3CCN(C/C=C/c4ccccc4)CC3)cc(=O)oc12	?	11µM	?	–	8.9µM	-60
COc1cc(/C=N/NC(=O)c2ccc3c(c2)OCCO3)cc(Br)c1O	–	–	·	–	·	–
Cc1ccc2c(c1)C=CC(C#N)N2C(=O)c1ccccc1 (centres undefined)	?	?	?	11.2µM	?	–
COc1ccc2[nH]c(C(=O)N/N=C/c3ccccc3OC)cc2c1	–	–	·	–	·	–
CCOC(=O)c1c(C)[nH]c(C(=O)N/N=C/c2ccc(Br)cc2)c1C	–	?	?	–	2.8µM	-77
COC(=O)c1c(C)oc(C)c1S(=O)(=O)NCc1cccs1	–	–	·	–	·	-60
SMILES	FMDV inh	HCV inhibitor	LASV entry inh	SARS PLP yeast	Marburg entry inh	HCMV inh
O=c1cc(CN2CCN(C/C=C/c3ccccc3)CC2)c2cc(O)c(-c3ccccc3)cc2o1	–	?	–	–	–	–
CCCC(=O)NNC(=O)c1ccoc1C	–	–	?	–	–	–
Cc1ccc(NC(=O)C2CCN(c3nnc(C)c4c(C)n(-c5ccccc5)nc34)CC2)cc1Cl	–	·	–	·	·	–
CCOc1ccc(Oc2ccccc2NS(=O)(=O)c2ccc(CCC(=O)O)cc2)cc1	?	–	·	–	·	-64
O=C(CSc1nc2ccccc2c(=O)n1-c1ccc(F)cc1F)Nc1ccc2c(c1)CCC2	–	?	?	–	?	-72
CC(C)[C@H]1C(C#N)=C(N)Oc2n[nH]c(C(C)(C)C)c21	·	·	·	·	–	·
O=C1COc2ccc(S(=O)(=O)CCC(=O)N3CCN(c4cccc(C(F)(F)F)c4)CC3)cc2N1	?	?	?	–	?	-68
COc1ccc(S(=O)(=O)N2CCOC2CNC(=O)C(=O)NCCc2ccc(OC)c(OC)c2)cc1C (centres undefined)	?	11µM	?	–	?	–
Fc1ccc(-c2ncn(C3CCNCC3)c2-c2ccnc(Oc3ccc4c(c3)OCO4)n2)cc1	·	·	13µM	·	·	·
COc1ccccc1CCn1cnc(C)c1CC(C)C	–	·	·	·	·	–
COC(=O)C1=C(c2ccc(Cl)c(C(F)(F)F)c2)C[C@@H]2CC[C@H]1N2C(=O)NCCOc1ccccc1Cl	?	10µM	·	–	·	·
CCOC(=O)c1ccc(NC(=S)N(CCCN2CCN(CC)CC2)Cc2cccs2)cc1	–	?	10µM	–	10µM	–
CN1CCC(n2cnc(-c3ccc(F)cc3)c2-c2ccnc(Nc3ccccc3)n2)CC1	·	·	16µM	·	·	·
CC1=CC[C@@H](C)O[C@@]2(C1)C(=O)Nc1ccccc12	·	·	·	·	–	·
CCN1CCN(C(=O)C2=CC(c3ccc(OC)cc3)=NS(=O)(=O)N2C)CC1	–	–	·	–	·	-64
O=C(COC(=O)c1ccccc1[N+](=O)[O-])c1ccc(C2CCCCC2)cc1	11µM	–	–	–	?	?
COc1cccc(-c2cc(NC=O)c3ncc(-c4cc(OC)c(OC)c(OC)c4)n3c2)c1	?	·	·	·	·	-81
Fc1ccc(-c2ncn(C3CCNCC3)c2-c2ccnc(Oc3ccccc3)n2)cc1	·	·	6.3µM	·	·	·
COCCN=C1N[C@@H](c2ccc(Br)cc2)C(C(=O)OC)=C(C)N1Cc1ccccc1	–	3.5µM	·	–	·	–
O=C(OC1CCOC1=O)c1ccccc1C(=O)c1ccc(Cl)c([N+](=O)[O-])c1 (centres undefined)	–	11µM	·	–	·	·
COc1ccc(NC(=O)C2CCCN(c3nnc(C)c4c(C)n(-c5ccccc5)nc34)C2)cc1Cl (centres undefined)	–	·	?	·	·	-90
COc1ccc(NS(=O)(=O)c2cccc(C(=O)NC3CCN(Cc4ccccc4)CC3)c2)cc1	–	?	?	–	?	-65
CCOC(=O)Nc1ccc2c(c1)N(C(=O)N1CCN(C)CC1)c1ccccc1S2	–	–	–	–	?	–
COc1cc2c(c(OC)c1OC)-c1ccc(NC(=O)c3ccc(F)cc3)c(=O)cc1[C@@H](NC(C)=O)CC2	?	?	·	–	·	–
COC(=O)c1cc(S(=O)(=O)N2CCN(Cc3ccccc3)CC2)cn1C	?	–	·	–	·	–
CC(C)CNS(=O)(=O)c1ccc(CCC(=O)Nc2cc(Cl)ccc2Oc2ccccc2)cc1	?	?	?	–	–	–
COc1ccc(NS(=O)(=O)c2cccc(C(=O)NCC3(N4CCOCC4)CCCCC3)c2)cc1	–	–	?	–	?	-67
O=C(NCc1ccccc1)C(=O)NCC1OCCN1S(=O)(=O)c1ccc([N+](=O)[O-])cc1 (centres undefined)	–	–	·	–	·	-78
COc1ccccc1N(Cc1ccccc1)S(=O)(=O)c1cccc(C(=O)Nc2ncccc2C)c1	–	–	–	–	?	?

Screening data (PubChem)
